Compound activity (PubChem)
Hits are enriched below; roughly 8.8% of the tested compounds scored in any of these assays.
KB-3-1 cytotox = kills parental KB-3-1 adenocarcinoma cells; KB-3-1 viability, CellTiter-Glo ATP luminescence, 72 h; AID 1347075; 400,000 tested, 1.4% active; Potency, µM (series often up to 46.1 µM), actives largely listed as cytotoxic; further: potency means the concentration at half of the fitted maximal effect; nearly all actives have a fitted effect of over 60% in size
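Cells are dispensed, compounds pinned in, plates held at 37 °C for 72 h, then CellTiter-Glo is added and luminescence read after 10 minutes. Cell line: parental KB-3-1 in phenol-red-free DMEM, 10% FBS.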
HT1080-NT tox = kills 2HG-producing HT-1080-NT fibrosarcoma cells; AID 686970; 360,000 tested, 1.6% active; HT-1080-NT fibrosarcoma viability, CellTiter-Glo ATP luminescence, 48 h; Potency, µM (series often up to 46.1 µM), inactives show at the highest dose activity, negative = less viability, usual class: cytotoxic;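 further: NT is the 2HG producing partner of a matched IDH1 knockdown line; potency means the concentration at half of the fitted maximal effect; 0% = DMSO-treated cells and -100% = media-only wells without cells; nearly all actives have a fitted effect of over 55% in size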
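Read-out is CellTiter-Glo luminescence after 10 minutes at room temperature, following 48 hours' compound treatment of HT-1080-NT cells (750 cells/well, RPMI, 5% FBS, 37 degrees C).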
HT1080 IDH1KD tx = kills HT-1080 cells with IDH1 knockdown; HT-1080 IDH1 knockdown viability, ATP luminescence, 48 h; Potency, µM (highest dose often 46.1 µM), for inactives: at the highest dose activity, negative = toxicity, most hits filed as cytotoxic; 360,000 tested, 2% active; AID 686971;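 further: potency means the concentration at half of the fitted maximal effect; 0% = DMSO wells and -100% = cell-free medium wells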
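Knockdown cells (IDH1KD HT-1080) received compounds 2 h after plating at 750 cells/well and were kept 48 h at 37 °C in 5% FBS RPMI. A CellTiter-Glo luminescence read gave % activity for curve fitting.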
IL-1B inflam inh = inhibitors of inflammasome signaling (IL-1 beta secretion); THP-1 LPS/ATP IL-1B secretion, AlphaLISA, 16 h; active compounds read low; activity change, % at 57.5 µM; 360,000 tested, 4.7% active; AID 743279; in the data active means activity change below about -50%; inconclusive means mostly about -30% to -49%
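THP-1 cells pretreated 1 hr with compounds (up to 57.5 uM final), then stimulated with LPS (250 ng/mL final) plus ATP (1.25 mM final); secreted IL-1B measured by AlphaLISA after 16 hr, decreased signal indicating inhibition.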
KB-V1 cytotox = KB-V1 MDR subline cytotoxicity | KB-V1 MDR cells viability, CellTiter-Glo, 72 h | 400,000 tested, 3.4% active | Potency, µM (titrated, usually from 46.1 µM), hits mostly cytotoxic; further: potency means the concentration at half of the fitted maximal effect; nearly all actives have a fitted effect of over 60% in size
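qHTS viability screen in drug-selected KB-V1 MDR cells: 72 h compound treatment at 37 degrees C, ATP luminescence end point.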
Numbers without * were called inactive. Unless noted, the call rests on the fitted dose curve; in most records, active means well fitted curve in the direction sought with a large enough effect; inconclusive means small, poorly fitted or top-dose-only effect, or another doubt; inactive means no such curve, though single readings can be large; an effect the other way counts as inactive or inconclusive. Unless noted, on the % scale 0 is the no-effect control and ±100 the full control effect.

O=C(c1ccncc1)c1ccc(N2CCN(C3CC(=O)N(Cc4ccccc4)C3=O)CC2)cc1 (stereo unspecified) was read as KB-3-1 cytotox inconclusive, HT1080-NT tox -15%, HT1080 IDH1KD tx inconclusive, IL-1B inflam inh -2 and KB-V1 cytotox 16µM*.
COc1ccc(N(CC(=O)Nc2cc(Cl)ccc2OC)S(=O)(=O)c2c(C)noc2C)cc1 was read as KB-3-1 cytotox 4.6µM*, HT1080-NT tox inconclusive, HT1080 IDH1KD tx 12µM*, IL-1B inflam inh 0 and KB-V1 cytotox 3.3µM*.
CC(=O)OC(=C(OC(C)=O)c1ccccc1)c1ccccc1 was read as KB-3-1 cytotox inactive, HT1080-NT tox 13%, HT1080 IDH1KD tx -1%, IL-1B inflam inh -5 and KB-V1 cytotox inactive.
`Cc1onc(-c2ccccc2Cl)c1C(=O)OCC(=O)Nc1cccc(S(=O)(=O)N(C)C)c1` gave KB-3-1 cytotox inconclusive, HT1080-NT tox inconclusive, HT1080 IDH1KD tx -2%, IL-1B inflam inh -2 and KB-V1 cytotox 8.2µM*.
O=C(COc1ccc(Cl)cc1)NCCc1csc(-c2ccc(F)cc2)n1 was read as KB-3-1 cytotox inactive and KB-V1 cytotox inactive.
Screening Cc1nc(-c2ccccn2)nc(N(C)c2ccccc2)c1Cl returned KB-3-1 cytotox inactive, HT1080-NT tox -7%, HT1080 IDH1KD tx 0%, IL-1B inflam inh -2 and KB-V1 cytotox inactive.
Screening CN(C)CCNc1ncnc2c1ncn2[C@H]1CN(Cc2ccccc2)C[C@@H](CO)O1 returned KB-3-1 cytotox inactive, HT1080-NT tox inconclusive, HT1080 IDH1KD tx 15%, IL-1B inflam inh 0 and KB-V1 cytotox inactive.
O=S1(=O)N=C(Oc2cccc3ccccc23)c2ccccc21 was read as KB-3-1 cytotox inconclusive, HT1080-NT tox -4%, HT1080 IDH1KD tx -15%, IL-1B inflam inh -9 and KB-V1 cytotox inactive.
For Cc1ccccc1C(c1ncccc1C)N(C)C(=O)C1CCN(CCOc2ccc(Cl)cc2Cl)CC1 (stereo unspecified) the results were KB-3-1 cytotox inconclusive, HT1080-NT tox inconclusive, HT1080 IDH1KD tx 23µM*, IL-1B inflam inh inconclusive and KB-V1 cytotox inconclusive.
For Cc1ccc(N(CC(=O)N2CCCCCC2)S(C)(=O)=O)cc1 the results were KB-3-1 cytotox inactive, HT1080-NT tox 3%, HT1080 IDH1KD tx -3%, IL-1B inflam inh -7 and KB-V1 cytotox inactive.
Screening O=P(c1ccccc1)(c1ccccc1)c1nc(-c2ccc(Cl)cc2)oc1N1CCOCC1 returned KB-3-1 cytotox inactive, HT1080-NT tox -25%, HT1080 IDH1KD tx -24%, IL-1B inflam inh -65* and KB-V1 cytotox inconclusive.
Screening Cc1ccc(-c2csc(NC(=O)CCNC(=O)c3ccc(Cl)cc3)n2)cc1 returned KB-3-1 cytotox inactive, HT1080-NT tox -7%, HT1080 IDH1KD tx -1%, IL-1B inflam inh 7 and KB-V1 cytotox inactive.
`Cc1sc2nc(CN3CCOCC3)nc(NS(=O)(=O)c3cc(Cl)ccc3Cl)c2c1C` gave KB-3-1 cytotox inactive, HT1080-NT tox -4%, HT1080 IDH1KD tx -1%, IL-1B inflam inh 46 and KB-V1 cytotox inconclusive.
Screening CC1CCN(C(=O)c2ccc(NC3=C(Cl)C(=O)N(Cc4ccccc4)C3=O)cc2)CC1 returned KB-3-1 cytotox inconclusive, HT1080-NT tox -12%, HT1080 IDH1KD tx -28%, IL-1B inflam inh -93* and KB-V1 cytotox inactive.
`CCCCCCCCCCCCCCCCCCNc1ccn(C2OC(COP(=O)(O)OCC3OC(n4cc(F)c(=O)[nH]c4=O)CC3O)C(O)C2O)c(=O)n1` (stereo unspecified) gave KB-3-1 cytotox inconclusive, HT1080-NT tox inconclusive, HT1080 IDH1KD tx 10µM*, IL-1B inflam inh -68* and KB-V1 cytotox inactive.
Screening Cc1ccc(NC(=O)CN(C)C(=O)Cc2c[nH]c3ccccc23)cc1 returned KB-3-1 cytotox inactive, HT1080-NT tox -11%, HT1080 IDH1KD tx -8%, IL-1B inflam inh -3 and KB-V1 cytotox 18µM*.
For O=C(/C=C/c1ccccc1)NC(=S)NNC(=O)Cc1cccs1 the results were KB-3-1 cytotox inconclusive, HT1080-NT tox inconclusive, HT1080 IDH1KD tx inconclusive, IL-1B inflam inh 39 and KB-V1 cytotox inconclusive.
Screening O=C(CN1C(=O)NC2(CCCC2)C1=O)NCc1ccc(Cl)cc1 returned KB-3-1 cytotox inactive, HT1080-NT tox -2%, HT1080 IDH1KD tx -5%, IL-1B inflam inh -51* and KB-V1 cytotox inactive.
For O=C(c1ccoc1)N1CCN(c2cc(-c3cccnc3)nc3cc(-c4cccc(Cl)c4)nn23)CC1 the results were KB-3-1 cytotox inconclusive, HT1080-NT tox -3%, HT1080 IDH1KD tx -3%, IL-1B inflam inh inconclusive and KB-V1 cytotox inconclusive.
`O=C1/C(=C\c2cccnc2)SC(=S)N1C1CCS(=O)(=O)C1` (stereo unspecified) gave KB-3-1 cytotox inconclusive, HT1080-NT tox -27%, HT1080 IDH1KD tx inconclusive, IL-1B inflam inh -79* and KB-V1 cytotox inactive.
Screening NS(=O)(=O)c1ccc(CCNC(=O)c2cc([N+](=O)[O-])ccc2N2CCCCC2)cc1 returned KB-3-1 cytotox inactive, HT1080-NT tox -12%, HT1080 IDH1KD tx -12%, IL-1B inflam inh 8 and KB-V1 cytotox inactive.
Screening O=C(Nc1nccs1)c1ccc(S(=O)(=O)NCC2CCCCC2)cc1 returned KB-3-1 cytotox inactive, HT1080-NT tox -30%, HT1080 IDH1KD tx inconclusive, IL-1B inflam inh -19 and KB-V1 cytotox inconclusive.
Screening CCOc1ccc2ccc(OCC)c(/C=N/n3cnnc3)c2c1 returned KB-3-1 cytotox inactive, HT1080-NT tox -25%, HT1080 IDH1KD tx -23%, IL-1B inflam inh -73* and KB-V1 cytotox inactive.
`O=C(c1ccc(-n2c(SCc3cc(F)ccc3F)nc3ccccc3c2=O)cc1)N1CCOCC1` gave KB-3-1 cytotox inconclusive, HT1080-NT tox -1%, HT1080 IDH1KD tx -4%, IL-1B inflam inh 5 and KB-V1 cytotox 0.65µM*.
For Cc1c(NC(=O)Nc2ccccc2Cl)c(=O)n(-c2ccccc2)n1C the results were KB-3-1 cytotox inactive, HT1080-NT tox -7%, HT1080 IDH1KD tx 3%, IL-1B inflam inh -14 and KB-V1 cytotox inactive.
O=C(CSC1=NC2(CCCCCC2)N=C1c1ccccc1)Nc1ccc2c(c1)OCCO2 was read as KB-3-1 cytotox inactive, HT1080-NT tox inconclusive, HT1080 IDH1KD tx inconclusive, IL-1B inflam inh -75* and KB-V1 cytotox inactive.
`COc1ccc(OC)c(C2=CC(=O)C[C@H](c3ccc(F)cc3)C2)c1` gave KB-3-1 cytotox inactive, HT1080-NT tox -24%, HT1080 IDH1KD tx -24%, IL-1B inflam inh inconclusive and KB-V1 cytotox inactive.
`Nc1[nH]c(C(=O)c2ccccc2)c(-c2cccc3ccccc23)c1C(=O)NCc1ccccc1` gave KB-3-1 cytotox inactive, HT1080-NT tox 10%, HT1080 IDH1KD tx 10%, IL-1B inflam inh 96 and KB-V1 cytotox inconclusive.
`COc1ccc(-n2nc([N+](=O)[O-])c(=NCc3ccc4c(c3)OCO4)n2O)cc1` gave KB-3-1 cytotox inactive, HT1080-NT tox -2%, HT1080 IDH1KD tx -1%, IL-1B inflam inh inconclusive and KB-V1 cytotox 21µM*.
Screening CSc1ccccc1NC(=O)CN1CCN(S(=O)(=O)c2ccccc2[N+](=O)[O-])CC1 returned KB-3-1 cytotox inactive, HT1080-NT tox 3%, HT1080 IDH1KD tx -1%, IL-1B inflam inh -13 and KB-V1 cytotox 3.7µM*.
For O=C(Nc1ccccc1-c1ccccc1)c1ccccc1Br the results were KB-3-1 cytotox inactive, HT1080-NT tox -6%, HT1080 IDH1KD tx inconclusive, IL-1B inflam inh 16 and KB-V1 cytotox inconclusive.
